The record followed here is PubChem BioAssay (Tox21).

A short description of test [1]: qHTS RealTime-Glo MT Cell Viability Assay in HEK293 cells - 0 hour (AID 1224880). Further: top concentration of the series differs between compounds; nearly all actives have a fitted effect of over 45% in size. The procedure, abridged: (§1)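 Viable HEK293 cells reduce a cell-permeant prosubstrate; the product diffuses out and is consumed by NanoLuc in the medium to give light. Compounds went in after a 5 h incubation and plates were read over the treatment course.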
Test [2] in a line: A CellTox Green Cytotoxicity Assay to monitor cytotoxicity in HEK293 cells - 32 hour (AID 1224881). Further: nearly all actives have a fitted effect of over 40% in size. An outline of the steps: (§2)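 Fluorescence intensity, read at 0, 8, 16, 24, 32 and 40 h of compound treatment, reflected dye binding to DNA of dead HEK293 cells; compounds (23 nL, DMSO) were added 5 h after plating cells with reagent.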
The nature of test [3]: A CellTox Green Cytotoxicity Assay to monitor cytotoxicity in HepG2 cells - 0 hour (AID 1224882). Further: nearly all actives have a fitted effect of over 35% in size. The procedure, abridged:
(§3)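 Using 1536-well format, dye-containing HepG2 suspension was seeded, allowed 5 h at 37 C/5% CO2, dosed by pintool with compounds, positive and negative controls, and imaged for fluorescence across 40 h.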

Test [4] is described as follows: A CellTox Green Cytotoxicity Assay to monitor cytotoxicity in HepG2 cells - 32 hour (AID 1224883). Further: nearly all actives have a fitted effect of over 50% in size. The procedure, abridged: as §3
The nature of test [5]: A CellTox Green Cytotoxicity Assay to monitor cytotoxicity in HEK293 cells - 8 hour (AID 1224884). Further: nearly all actives have a fitted effect of over 35% in size. An outline of the steps: as §2
Test [6] can be described thus: qHTS RealTime-Glo MT Cell Viability Assay in HepG2 cells - 16 hour (AID 1224885). Further: nearly all actives have a fitted effect of over 50% in size. The procedure, abridged: (§4)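 HepG2 cells (600/well) were dispensed with RealTime-Glo reagents, incubated 5 h at 37 °C, then treated with compounds in DMSO for up to 40 h. Nonlytic NanoLuc luminescence reflecting viable cells was read at each stated time point.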
On the technique in general: qHTS replaces the single test concentration by a dilution series.

Test [7] is described as follows: qHTS RealTime-Glo MT Cell Viability Assay in HEK293 cells - 24 hour (AID 1224886). Further: top concentration of the series differs between compounds; nearly all actives have a fitted effect of over 50% in size. The procedure, abridged:
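HEK293 cells seeded with NanoLuc/prosubstrate reagent, rested 5 h at 37 C, then dosed and kept at 37 C up to 40 h. Nonlytic real-time luminescence from viable cells read at 0, 8, 16, 24, 32 and 40 h.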

Test [8] is described as follows: qHTS RealTime-Glo MT Cell Viability Assay in HEK293 cells - 8 hour (AID 1224887). Further: top concentration of the series differs between compounds; nearly all actives have a fitted effect of over 50% in size. An outline of the steps:
as §1

Test [9] is described as follows: A CellTox Green Cytotoxicity Assay to monitor cytotoxicity in HEK293 cells - 16 hour (AID 1224888). Further: nearly all actives have a fitted effect of over 35% in size. The procedure, abridged:
as §2

Test [10] is described as follows: qHTS RealTime-Glo MT Cell Viability Assay in HepG2 cells - 0 hour (AID 1224889). Further: nearly all actives have a fitted effect of over 50% in size. The procedure, abridged:
as §4

Test [11] is described as follows: A CellTox Green Cytotoxicity Assay to monitor cytotoxicity in HepG2 cells - 8 hour (AID 1224890). Further: nearly all actives have a fitted effect of over 45% in size. An outline of the steps:
as §3

A short description of test [12]: qHTS assay to identify small molecule antagonists of the estrogen receptor alpha (ER-alpha) signaling pathway using the BG1 cell line in the presence of 0.1 nM 17-beta-estradiol - cell viability counter screen (AID 1259241). Further: nearly all actives have a fitted effect of over 40% in size. An outline of the steps:
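Cells were plated and left 24 hr, compounds in DMSO were pinned in, 17beta-estradiol was added to 0.1 nM final, and after 22 hr CellTiter-Fluor reagent was added for 30 min before fluorescence was read.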

Test [13] in a line: qHTS assay to identify small molecule antagonists of the androgen receptor (AR) signaling pathway using the MDA cell line in the presence of 0.5 nM R1881 - cell viability counter screen (AID 1259242). Further: nearly all actives have a fitted effect of over 45% in size. The procedure, abridged: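 Viability of MDA-kb2 cells was multiplexed with the luciferase AR readout; after 16 hr with compounds and R1881 at 0.5 nM final, CellTiter-Fluor fluorescence was recorded.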

Test [14] deals with Androgen receptor (Homo sapiens) (UniProt P10275). Description: qHTS assay to identify small molecule antagonists of the androgen receptor (AR) signaling pathway using the MDA cell line in the presence of 0.5 nM R1881 (AID 1259243). Further: nearly all actives have a fitted effect of over 50% in size. The procedure, abridged:
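Reporter cells cultured without CO2 receive test chemicals, then 0.5 nM R1881 final; after 16 hr at 37C, ONE-Glo is added and light output recorded.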

Test [15] in a line: qHTS assay to identify small molecule HDAC inhibitors - cell viability counter screen (AID 1259365). An outline of the steps:
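Counter screen in wild-type HCT-116 cells: compounds dissolved in DMSO are pin-transferred onto overnight-plated cells and left 2hr at 37C. ATP-based CellTiter-Glo luminescence then measures viable cells.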

Test [16] can be described thus: qHTS assay to identify small molecule agonists of the sonic hedgehog signaling (Shh) pathway - cell viability counter screen (AID 1259366). Further: nearly all actives have a fitted effect of over 50% in size. An outline of the steps: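 Cells are plated at 2,000 per well and left 4hr at 37C, 5% CO2 before compound addition. After 23hr of treatment, CellTiter-Fluor reagent is added for 1hr at 37C and fluorescence is measured.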
Test [17] is described as follows: qHTS assay to identify small molecule antagonists of the sonic hedgehog signaling (Shh) pathway - cell viability counter screen (AID 1259367). Further: nearly all actives have a fitted effect of over 55% in size. An outline of the steps:
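NIH/3T3-derived Gli1-Luc reporter cells, 2,000/well, plated 4 hr before compound addition, then stimulated with conditioned medium for 24 hr at 37C. Viability measured in the same wells by CellTiter-Fluor fluorescence, reagent added at 23 hr for 1 hr.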

Test [18] is described as follows: qHTS assay to identify small molecule phospholipidosis (PLD) inducers (AID 1259344; active means well fitted curve in the direction sought with a large enough effect; an effect the other way counts as inactive or inconclusive). The procedure, abridged: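 HepG2 cells, 900/well, treated with compound plus LipidTOX Red for 24 h at 37 C; amiodarone positive and DMSO negative controls. Fixed with paraformaldehyde/Hoechst, then high-content imaging scored LipidTOX pit count and integrated intensity per well and per cell.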

The nature of test [19]: qHTS assay to identify small molecule HDAC inhibitors (AID 1259364). Further: potency means the concentration at half of the fitted maximal effect.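 Further: wild-type HCT-116 cells with endogenous class I/II HDAC activity; nearly all actives have a fitted effect of over 45% in size.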 An outline of the steps:
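Read-out: luminescence of HDAC-Glo I/II reagent, 30 min RT, reflecting class I/II deacetylase activity in whole HCT-116 cells pre-exposed 2 h to DMSO-dissolved compounds.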

The target in test [20] is Estrogen receptor (Homo sapiens) (UniProt P03372). As to the kind of experiment: qHTS assay to identify small molecule antagonists of the estrogen receptor alpha (ER-alpha) signaling pathway using the BG1 cell line in the presence of 0.1 nM 17-beta-estradiol (AID 1259244). Further: nearly all actives have a fitted effect of over 50% in size. An outline of the steps:
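Estradiol at 0.1 nM (final) stimulates the endogenous ER-alpha of VM7Luc4E2 cells carrying an ERE-driven luciferase; compounds are co-incubated 22 h at 37C and luciferase output quantified by luminescence.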

The structures appear in SMILES notation. Results filed as inconclusive are left out. Activity calls are given as the source filed them. Unless noted, the call rests on the fitted dose curve; in most records, active means well fitted curve in the direction sought with a large enough effect in the repeat runs; inconclusive means weak or mixed curves; inactive means no such curve, though single readings can be large; an effect the other way counts as inactive or inconclusive.

Androgen receptor (Homo sapiens), sequence (P10275 whole entry, looked up): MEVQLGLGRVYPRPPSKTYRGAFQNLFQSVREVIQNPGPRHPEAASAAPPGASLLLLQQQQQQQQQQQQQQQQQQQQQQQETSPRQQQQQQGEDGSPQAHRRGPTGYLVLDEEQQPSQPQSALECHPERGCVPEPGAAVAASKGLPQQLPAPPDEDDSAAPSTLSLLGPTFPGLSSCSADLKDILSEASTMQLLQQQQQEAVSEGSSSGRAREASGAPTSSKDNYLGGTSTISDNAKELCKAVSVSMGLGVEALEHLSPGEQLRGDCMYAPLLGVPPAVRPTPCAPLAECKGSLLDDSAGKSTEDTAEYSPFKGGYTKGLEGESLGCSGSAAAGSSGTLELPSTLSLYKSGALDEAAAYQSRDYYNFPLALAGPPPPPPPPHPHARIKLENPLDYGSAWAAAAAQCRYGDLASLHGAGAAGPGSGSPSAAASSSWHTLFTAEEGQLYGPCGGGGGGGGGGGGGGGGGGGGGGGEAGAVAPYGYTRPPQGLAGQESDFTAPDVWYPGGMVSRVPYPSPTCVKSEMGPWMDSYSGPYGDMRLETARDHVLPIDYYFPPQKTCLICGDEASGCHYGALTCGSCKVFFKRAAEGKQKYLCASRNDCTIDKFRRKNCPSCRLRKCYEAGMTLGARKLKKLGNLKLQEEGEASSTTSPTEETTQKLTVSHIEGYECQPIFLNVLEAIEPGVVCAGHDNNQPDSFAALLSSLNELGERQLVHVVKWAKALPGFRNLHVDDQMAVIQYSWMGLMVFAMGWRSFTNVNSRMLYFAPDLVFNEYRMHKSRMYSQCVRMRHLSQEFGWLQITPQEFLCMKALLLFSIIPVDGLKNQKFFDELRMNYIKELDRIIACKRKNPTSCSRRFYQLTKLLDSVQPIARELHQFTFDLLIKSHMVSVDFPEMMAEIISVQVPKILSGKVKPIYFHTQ
Estrogen receptor (Homo sapiens), sequence (P03372 whole entry, looked up): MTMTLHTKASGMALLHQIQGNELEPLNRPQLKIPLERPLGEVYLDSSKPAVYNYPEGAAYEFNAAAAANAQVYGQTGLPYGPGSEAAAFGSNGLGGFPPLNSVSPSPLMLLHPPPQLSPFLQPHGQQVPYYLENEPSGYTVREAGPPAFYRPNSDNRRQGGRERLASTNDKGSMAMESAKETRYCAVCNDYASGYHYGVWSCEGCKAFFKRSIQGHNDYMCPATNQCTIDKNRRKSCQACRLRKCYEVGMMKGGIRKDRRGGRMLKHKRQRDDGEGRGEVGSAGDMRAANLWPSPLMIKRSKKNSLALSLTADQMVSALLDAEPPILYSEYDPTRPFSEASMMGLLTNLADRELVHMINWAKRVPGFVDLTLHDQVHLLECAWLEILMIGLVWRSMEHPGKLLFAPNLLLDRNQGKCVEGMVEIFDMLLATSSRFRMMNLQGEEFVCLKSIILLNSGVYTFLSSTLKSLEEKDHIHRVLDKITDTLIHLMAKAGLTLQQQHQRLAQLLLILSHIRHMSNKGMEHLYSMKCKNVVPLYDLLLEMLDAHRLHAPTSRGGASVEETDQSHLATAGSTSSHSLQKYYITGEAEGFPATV

For `CCc1ccc(C)cc1`, the Potency entry in test [1], in test [2], in [3], in test [4], in [5] and in test [6] was “inactive” throughout. For the same compound, the Potency entry in test [7], in [8], in test [9], in test [10], in test [11] and in test [12] was “inactive” in each case. In addition, the Potency result in test [13], in test [14], in test [15], in test [16] and in [17] was “inactive” throughout.

In the case of `COc1ccc(C2C(=O)c3ccccc3C2=O)cc1`, the Potency result in test [1], in test [2], in test [3], in [4], in test [5] and in test [6] was “inactive” in each case. The Potency entry in [7], in test [8], in [9], in test [10], in test [11] and in test [12] was “inactive” each time. Besides, the Potency result in test [13], in test [18] and in [15] was “inactive” each time. Moreover, in test [19], the Potency was 23.7 µM (active).

As for `O=C(O)c1ccc(O)cc1O`, the Potency entry in [1], in test [2], in [3], in test [4], in [5] and in test [6] was “inactive” throughout. In addition, the Potency entry in test [7], in test [8], in test [9], in [10], in test [11] and in [12] was “inactive” each time. For the same compound, the Potency entry in [13], in test [19], in test [15] and in test [16] was “inactive” each time.

Regarding `CC(=O)OCC(C)C`, the Potency entry in test [1], in [2], in test [3], in test [4], in test [5] and in [6] was “inactive” throughout. Also, the Potency entry in test [7], in test [9], in [10], in test [11], in test [12] and in test [13] was “inactive” each time. For the same compound, the Potency entry in test [14], in [20], in [15], in [16] and in test [17] was “inactive” each time.

`CCC1CCC(CCC(=O)O)C1` (stereo not given): the Potency entry in test [1], in test [2], in test [3], in test [4], in test [5] and in test [6] was “inactive” in each case. In addition, the Potency entry in test [7], in test [8], in [9], in test [10], in test [11] and in [12] was “inactive” each time. For the same compound, the Potency entry in test [13], in [19], in test [15], in [16] and in test [17] was “inactive” each time.

`CC(C)(C)NCC(O)COc1cccc2c1C[C@H](O)[C@H](O)C2` (stereo not given in full): the Potency result in [1], in test [2], in test [3], in [4], in test [5] and in test [6] was “inactive” in each case. Also, the Potency result in test [7], in test [8], in test [9], in [10], in [11] and in test [12] was “inactive” in each case. In addition, the Potency result in [13], in [18], in test [19], in test [15], in test [16] and in test [17] was “inactive” in each case.

Consider `CCN(CC)CCOC(=O)C(c1ccccc1)c1ccccc1`, for which the Potency entry in test [1], in [2], in test [3], in test [4], in test [5] and in [6] was “inactive” in each case. Moreover, the Potency result in test [7], in test [8], in test [9], in [10], in test [11] and in [12] was “inactive” in each case. For the same compound, the Potency entry in [13], in [18], in [19], in test [15], in [16] and in test [17] was “inactive” throughout.

Consider `CCNc1nc(N)nc(Cl)n1`, for which the Potency entry in test [1], in test [2], in test [3], in test [4], in test [5] and in test [6] was “inactive” each time. The Potency result in test [7], in test [8], in test [9], in [10], in test [11] and in [12] was “inactive” throughout. For the same compound, the Potency result in test [13], in [15], in [16] and in test [17] was “inactive” in each case.
